Experimental data as given in PubChem BioAssay (NCI).
About 83,000 compounds went through this panel and 20% of them were active in at least one assay; those are over-represented in the sample as a whole.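 A percent growth of 40 corresponds to 60% growth inhibition; 0 means no net growth; -100 means all cells died. Active threshold: below 10.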

How the values were obtained:
Assay in all cases: NCI-60 one-dose screen, 48 h (100 = growth as untreated, 0 = no growth, -100 = all killed)
Details in all cases: 10 µM unless noted
[1] = test system: HCT-15 colon
[2] = test system: HT29 colon
[3] = test system: SNB-75 CNS
[4] = test system: SNB-19 CNS
[5] = test system: U251 CNS
[6] = test system: PC-3 prostate
[7] = test system: SK-MEL-5 melanoma
[8] = test system: UACC-62 melanoma
[9] = test system: LOX IMVI melanoma
[10] = test system: SK-MEL-28 melanoma
[11] = test system: SK-MEL-2 melanoma
[12] = test system: SN12C renal
[13] = test system: UO-31 renal
[14] = test system: TK-10 renal
[15] = test system: ACHN renal
[16] = test system: CAKI-1 renal
[17] = test system: A498 renal
[18] = test system: MOLT-4 leukemia

Measured: growth

C=CCC(CCC(CC=C)C(=O)OCC)C(=O)OCC (stereo not drawn)
inactive: [1] 105% | [2] 102% | [3] 77.8% | [4] 96.2% | [5] 102% | [6] 97.9% | [7] 108% | [8] 101% | [9] 92.1% | [10] 91.1% | [11] 106% | [12] 100% | [13] 88.5% | [14] 91.6% | [15] 108% | [16] 103% | [17] 120% | [18] 104%

CC(=O)NCCN
inactive: [1] 94% | [2] 101% | [3] 89.7% | [4] 98.8% | [5] 97.3% | [6] 92.3% | [7] 108% | [8] 102% | [9] 93.3% | [10] 108% | [11] 115% | [12] 104% | [13] 98.4% | [14] 109% | [16] 84.7% | [17] 97.9% | [18] 102%

CC[N+](C)(C)N
inactive: [1] 103% | [2] 102% | [3] 80.5% | [4] 95.5% | [5] 101% | [6] 100% | [7] 95.4% | [8] 105% | [9] 90.9% | [10] 94.9% | [11] 108% | [12] 104% | [13] 89.8% | [14] 100% | [15] 110% | [16] 95.4% | [17] 121% | [18] 104%
